# High-throughput results deposited in PubChem BioAssay by National Center for Advancing Translational Sciences (NCATS).
# In the library only some 11% were active in any assay of this set; here they are far more common.
# Sm TGR inh – qHTS Assay for the Inhibitors of Schistosoma Mansoni Peroxiredoxins. Schistosoma mansoni thioredoxin glutathione reductase (TGR), Q962Y6. purified TGR, DTNB reduction, TNB absorbance 405 nm. Potency, µM (titrated, usually from 114 µM), for inactives: at the top dose activity change, negative = inhibition, usual class: inhibitors. 360,000 compounds, 3% hits; note: % is set by controls: 0 for no effect and ±100 for the full control effect; nearly all actives have a fitted effect of over 60% in size
#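 Kinetic colorimetric format: TGR-catalysed, NADPH-driven DTNB reduction monitored via TNB absorbance. Enzyme dispensed at 20 nM; compound exposure 15 min at room temperature before reaction start.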
# Pf growth 48h – Primary qHTS for delayed death inhibitors of the malarial parasite plastid, 48 hour incubation; 310,000 compounds, 5.9% hits; Potency, µM (series often up to 28.7 µM), for inactives: top-dose activity change, negative = inhibition, actives largely listed as inhibitors; AID 504832, 2011; P. falciparum luciferase growth in erythrocytes, 48 h; note: % is set by controls: 0 for no effect and ±100 for the full control effect
#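 A one-generation exposure of luciferase-tagged malaria parasites in RPMI 1640/Albumax erythrocyte culture, 37 C and 5% CO2. Inhibition is inferred from decreased luminescence after adding detection reagent.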
# AMA1-RON2 inh – qHTS for Inhibitors of AMA1-RON; Towards Development of Antimalarial Drug Lead: Primary Screen; 360,000 compounds, 0.2% hits; AID 720542, 2013; AlphaScreen AMA1-biotinylated RON2 peptide binding; Potency, µM (doses to about 58.2 µM), inactives show at the top dose activity change, negative = inhibition, most hits filed as inhibitors;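 note: 0% = vehicle wells and -100% = peptide control; nearly all actives have a fitted effect of over 45% in size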
#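 AMA1 (3D7) with his tag at 25 nM final met compounds first, then biotinylated RON2 peptide at 25 nM; detection used donor plus acceptor beads, 10 µg/mL apiece, read by AlphaScreen after 30 min at room temperature.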
# Pf growth 96h – Primary qHTS for delayed death inhibitors of the malarial parasite plastid, 96 hour incubation. P. falciparum luciferase reporter growth, 96 h. Potency, µM (titrated, usually from 28.7 µM), for the others: at the highest dose activity change, negative = inhibition, most hits filed as inhibitors. 320,000 compounds, 6.9% hits. AID 504834, 2011; note: % is set by controls: 0 for no effect and ±100 for the full control effect
#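 Cell-based qHTS: luciferase-tagged P. falciparum in erythrocytes (2% hematocrit, 0.05% parasitemia final) incubated with compounds for 96 hours, 37 C, 5% CO2; luciferase detection reagent then added and luminescence measured.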
# NS1 inh – qHTS Assay for Inhibitors of Influenza NS1 Protein Function; Potency, µM (titrated, usually from 46.1 µM), without a hit: at the top dose activity, positive = more growth; 270,000 compounds, 0.4% hits; calls by dose curve; note: actives are rising curves; nearly all actives have a fitted effect of over 50% in size
#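 Growth recovery, yeast-based: influenza A NS1 expressed in S. cerevisiae causes slow growth, and suppressors are detected by OD600. The parent strain without NS1 is used as positive control.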
# An asterisk follows results filed as active; ? = inconclusive; · = not tested or not shown; [ ] = another dose, or the depositor's remark. Unless noted, calls come from the whole dose curve; as a rule, active = well fitted curve in the direction sought with a large enough effect; inconclusive = small, poorly fitted or top-dose-only effect, or another doubt; inactive = no such curve, though single readings can be large; an effect the other way counts as inactive or inconclusive. Potency is the fitted concentration of half-maximal effect.
SMILES,Sm TGR inh,Pf growth 48h,AMA1-RON2 inh,Pf growth 96h,NS1 inh
COC(=O)c1ccc(Oc2cc(C)nc(NCc3ccccc3)n2)cc1,5%,?,21%,10µM*,-8%
CCOC(=O)N1CCN(C(=O)CN2C(=O)CC(C)(C)S(=O)(=O)c3ccccc32)CC1,6%,·,7%,3.3µM*,-4%
COC1=C(c2ccccc2)C(=O)c2ccccc2C1=O,-32%,1.5µM*,-29%,1.2µM*,-59%
COC(=O)c1cc2oc(C)cc2n1Cc1cccc(Cl)c1,-21%,·,·,·,·
COC(=O)C1=C(c2ccc(OCc3ccccc3)cc2)C[C@@H]2CC[C@H]1N2C(=O)NCCCCc1ccccc1,·,·,-6%,·,·
COC(=O)c1cccc(NC(N)=S)c1,·,0%,11%,-7%,7%
CC(C)C[C@H]1C(=O)N2CCC[C@H]2[C@]2(O)O[C@](NC(=O)[C@@H]3C=C4c5cccc6[nH]c(Br)c(c56)CC4N(C)C3)(C(C)C)C(=O)N12 (stereo not given in full),-28%,2.3µM*,-14%,4.1µM*,-4%
Cc1cccc(-c2c3c(=O)n(C)c(=O)n(C)c3c3c(C)nc4ccccc4n23)c1,2%,·,·,·,·
COc1ccccc1NC(=S)NCc1cccnc1,-34%,11%,-10%[11.6 µM],?,7%
Cc1c(Nc2c3ccccc3nc3ccccc23)c(=O)n(-c2ccccc2)n1C,-2%,?,0%,?,-5%
Cc1cc(NC(=O)C2CCN(S(=O)(=O)c3ccc4[nH]c(=O)oc4c3)CC2)ccc1Br,-5%,·,·,·,·
CC(C)c1ccc(CN(C(=O)/C=C/c2ccco2)C2CCS(=O)(=O)C2)cc1 (stereo not given),3.5µM*,4%,-4%,15%,3%
Cc1cc(=O)[nH]c(N/N=C/c2ccc(Cl)c([N+](=O)[O-])c2)n1,-23%,2.3µM*,10%,?,7%
Cc1ccc(C2(C)NC(=O)N(CC(=O)Nc3nc(-c4ccccn4)cs3)C2=O)cc1 (stereo not given),-4%,2.3µM*,-10%,3.3µM*,·
Cc1cccc(NC(=O)C2CCCN(S(=O)(=O)c3c(C)noc3/C=C/N(C)C)C2)c1C (stereo not given),-3%,·,·,·,·
CCOC(=O)c1c(CSc2ccccc2)n(C)c2cc(Br)c(O)c(CN(C)C)c12,-1%,9.3µM*,?,?,3%
CCC(C)Nc1nc2c(c(=O)n(C)c(=O)n2C)n1Cc1cccc(C)c1 (stereo not given),-10%,15µM*,5%,74%,-2%
COc1cccc(N/C(SCc2ccccc2C)=C(/C#N)C(=O)NCc2cccs2)c1,-12%,?,0%,2.1µM*,-2%
O=C(Cn1ccc2ccccc2c1=O)NCC(=O)N1CCN(c2ccc(F)cc2)CC1,-14%,29%,2%,?,-4%
COc1ccc(/C=N/NC(=O)c2ccncc2)cc1CN1CCN(c2ccc(F)cc2)CC1,0%,-2%,-20%,3.7µM*,·
CCCCc1nc2cc(C(=O)N3CCCCC3C(=O)OC)ccc2o1 (stereo not given),-19%,52%,-7%,?,-7%
CCC(=O)N1CCc2cc(Br)cc(S(=O)(=O)N3CCCCC3CC)c21 (stereo not given),-14%,1µM*,-1%,?,9%
CCOc1ccc(/C=C2\SC(=S)N(CC(=O)N(CCO)C(C)(C)C)C2=O)cc1,·,0%,1%,13%,4%
Cc1ccc(C(=O)Cn2c(=N)n(CCN3CCOCC3)c3ccccc32)cc1,2%,9.3µM*,31%,?,·
COC(=O)C1=C(c2ccccc2OCc2ccccc2)C[C@@H]2CC[C@H]1N2C(=O)NCCOc1ccccc1,-2%,12µM*,-3%,?,·
SMILES,Sm TGR inh,Pf growth 48h,AMA1-RON2 inh,Pf growth 96h,NS1 inh
Cc1ccc(S(=O)(=O)N2CCC(C(=O)Nc3ccc(S(=O)(=O)N4CCCC4)cc3)CC2)cc1,-8%,13µM*,-19%,4.7µM*,·
O=C(COC(=O)c1cccc(S(=O)(=O)N2CCCCC2)c1)NCc1cccc(Cl)c1,·,·,8%,·,·
CCOc1cc(Br)ccc1S(=O)(=O)N1CC(C)OC(C)C1 (stereo not given),-17%,?,?,·,-85%
COc1ccc(N(CC(=O)Nc2ccc3c(c2)OCO3)S(=O)(=O)c2ccccc2)cc1OC,-8%,2.9µM*,-7%,?,0%
CCOc1cccc(=O)c2c(C)n(Cc3ccccc3)c(C)c12,·,?,-4%,27%,15%
COc1ccc(NS(=O)(=O)c2cc(NC(=O)c3ccco3)ccc2N2CCCCC2)cc1,0%,?,-10%,9.3µM*,10%
CCOC(=O)C1(Cc2ccccc2C)CCCN(C(=O)c2ccccn2)C1 (stereo not given),?,-4%,20%,?,2%
Cc1ccc(-c2csc(NC(=O)C3CSC4(C)CCC(=O)N34)n2)cc1 (stereo not given),56µM*,0%,-13%,-7%,·
Cc1nn2c(=O)cc(CSc3ccccc3NC(=O)c3ccccc3F)nc2s1,-17%,-2%,-6%,62%,-2%
O=C(C1CCCCN1S(=O)(=O)c1ccc(F)cc1)N1CCN(c2ccccc2F)CC1 (stereo not given),-7%,-7%,0%,4.7µM*,-47%
COc1ccc(OCC#CCN2CCCCCC2)cc1,?,-1%,?,3%,·
Cc1cccc(C(=O)NCc2cn3cccc(C)c3n2)c1,10%,·,·,·,·
C#CC1(O)C=CC2C3CCC4=CC(=O)CCC4C3CCC21CC (stereo not given),0%,?,0%,8.5µM*,-8%
CCOC(=O)c1cc(CN2CCOCC2)oc1-c1ccccc1,?,-38%,8%,-14%,-11%
O=C(c1[nH]nc2c1CCc1ccccc1-2)N1CCN(Cc2ccc3c(c2)OCO3)CC1,12%,8.3µM*,-10%,?,2%
CSc1ccc(/C=C/C(=O)c2ccc(NC(C)=O)cc2)cc1,-12%,-4%,-3%,0.66µM*,-12%
CCOc1ccc(OCCOC(=O)C2CCN(S(=O)(=O)c3ccc(C)c(C)c3)CC2)cc1,-14%,-16%,-16%,9%,·
CN(C)C(CNC(=O)CCc1nc2cc(Cl)ccc2n(Cc2ccccc2)c1=O)c1ccccc1 (stereo not given),6%,9.3µM*,0%,10µM*,·
COc1ccc(-c2ccc([C@H]3[C@@H]4C=CCC[C@@]4(C)C(=O)N3Cc3ccccc3)c(F)c2)cc1OC,-5%,?,-20%,?,3%
